From PubChem BioAssay AID778 (Sanford-Burnham Center for Chemical Genomics, 2007)
Out of some 96,000 compounds screened, about 20,000 (21%) were called active. A selection follows. A number with no mark means an inactive call.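 The calls were made as follows: active = CYP2C19 inhibition above a set limit at 5 µM in the primary screen (cut at about 50% in these data); inactive = the rest.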

Biological target: Cytochrome P450 2C19 (Homo sapiens) (UniProt P33261)
Assay: blockers of cytochrome P450 2C19 activity – biochemical, luminescence, ADME assay, primary screen (AID 778);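 also: plate controls were negative control wells for no effect and 2.5 mM tranylcypromine positive control for full effect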
Settings: CYP2C19 Supersomes, luciferin-H EGE luminescence, 30 min; at 5 µM; active compounds read high

Chain of Cytochrome P450 2C19 (Homo sapiens) (P33261 whole entry, looked up): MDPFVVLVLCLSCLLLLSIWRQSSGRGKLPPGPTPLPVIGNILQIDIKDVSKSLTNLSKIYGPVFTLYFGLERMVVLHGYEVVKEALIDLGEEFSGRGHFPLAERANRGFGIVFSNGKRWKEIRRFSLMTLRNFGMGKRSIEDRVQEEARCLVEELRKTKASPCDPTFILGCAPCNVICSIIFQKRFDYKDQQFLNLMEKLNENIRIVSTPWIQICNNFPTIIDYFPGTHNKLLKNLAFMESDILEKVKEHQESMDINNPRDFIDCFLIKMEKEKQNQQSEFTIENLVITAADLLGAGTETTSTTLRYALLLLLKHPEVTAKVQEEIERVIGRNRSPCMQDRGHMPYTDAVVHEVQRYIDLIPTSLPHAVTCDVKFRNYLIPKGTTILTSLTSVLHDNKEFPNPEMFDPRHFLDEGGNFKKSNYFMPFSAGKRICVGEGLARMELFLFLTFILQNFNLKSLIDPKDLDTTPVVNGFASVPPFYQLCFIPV

Structure (SMILES) | inhibition
COc1ccc(CCNC(=O)CCCCn2c(=O)[nH]c3ccccc3c2=O)cc1OC | 16.8%
CSc1ccccc1NC(=O)c1cc(C2CC2)on1 | 31.1%
COc1ccc(C2C(C(=O)N3CCN(c4ccc(OC)cc4)CC3)c3ccccc3C(=O)N2C)cc1 (configuration not stated) | 2.6%
CON(C)S(=O)(=O)c1ccc2c(c1)NC(=O)C1CCCN21 (configuration not stated) | 4.3%
CCn1cc(C(=O)N/N=C(/C)c2ccc(F)cc2)c(=O)c2cc(F)c(N3CCCC3)cc21 | 39.5%
Cc1ccc2c(CSc3nncs3)cc(=O)oc2c1 | 86.8% (active)
C=CCOC(=O)C1=C(C)NC(SCC(=O)OCC)=C(C#N)C1c1ccc(C)cc1 (configuration not stated) | 33.7%
CC(C)OCCCNC(=O)CNC(=O)c1cccs1 | 14%
O=C(CSCc1ccccc1)N1CCc2ccccc21 | 51.6% (active)
COc1ccccc1-n1cnc2cc(NS(=O)(=O)c3ccccc3)ccc21 | 64.8% (active)
Cc1cccc(C(=O)Nc2nnc(Cc3c[nH]c4ccccc34)s2)c1 | 8.7%
COC(=O)C1=C(C)Nc2ncnn2C1c1ccco1 (configuration not stated) | -5.4%
O=C1Nc2c(Br)cc(Br)cc2C1(O)N1CCOCC1 (configuration not stated) | 41.6%
Cc1nc2ccc(S(=O)(=O)NC(C(=O)N3CCCCCC3)C(C)C)cc2s1 (configuration not stated) | 21.2%
CCCCOCCCNC(=O)c1ccccc1OCC | 48.3%
COc1ccc(/C=C(/NC(=O)c2ccc(C)cc2)c2nc3ccccc3[nH]2)cc1OC | 35.6%
COc1cc2cc(CN(CCN3CCCC3)C(=O)Nc3ccccc3Cl)c(=O)[nH]c2cc1OC | 7.9%
CCOc1ccc(C(O)Cn2c(=N)n(CCN3CCCCC3)c3ccccc32)cc1 (configuration not stated) | 9.8%
COc1ccc2c(CC(=O)Nc3nnc(C4CC4)s3)coc2c1 | 12.6%
O=C(CSc1nnc(-c2ccccc2)o1)N1CCOCC1 | -12.3%
Fc1ccccc1OCCSc1nc2ccccc2o1 | 46.8%
Cc1c(Nc2nc3ccccc3nc2NS(=O)(=O)c2cccs2)c(=O)n(-c2ccccc2)n1C | 1%
CC(=O)Nc1ccc(NC(=O)CN2CCCC(C)C2)c(Cl)c1 (configuration not stated) | 19.8%
O=C(CSc1nc2ncccc2[nH]1)Nc1ccc2c(c1)OCCO2 | 82.3% (active)
COc1cc(C(=S)N2CCOCC2)cc(OC)c1OC(=O)c1cc([N+](=O)[O-])cc([N+](=O)[O-])c1 | -1.3%
Cc1ccc(CCn2c3c(c4ccccc42)CN(C)CC3)cn1 | 7.8%

Structure (SMILES) | inhibition
CN(C)S(=O)(=O)c1ccc(N2CCCC2)c(C(=O)NCc2ccccc2)c1 | 62.4% (active)
COc1cccc(NC(=O)c2nn(C34CC5CC(CC(C5)C3)C4)cc2[N+](=O)[O-])c1 | 9.7%
CSc1ccc(S(=O)(=O)NC2CCCCC2)cc1 | 88.8% (active)
CC(C)(C)c1ccc(C(=O)CSc2ncn[nH]2)cc1 | 23%
COC(=O)[C@H](CCSC)NC(=O)Nc1ccc(OC)cc1 | 38%
Cc1cc(=O)oc2cc(OCC3CC(c4ccccc4Cl)=NO3)ccc12 (configuration not stated) | 50.8% (active)
Cc1ccc(NC(=S)NC(=O)c2ccc(-c3ccccc3)cc2)c(C)c1 | 8.6%
OC(COc1cccc(OCC(O)CN2CCCC2)c1)CN1CCCC1 (configuration not stated) | 0.1%
CC1CC(c2ccccc2)n2nc(NC(=O)c3cccs3)nc2N1 (configuration not stated) | 7.3%
Clc1ccccc1-c1cc(COc2ccc3ccccc3c2)no1 | 3.1%
Cc1noc(NS(=O)(=O)c2ccc(NC(=O)C34CCC(CC3)C4)cc2)c1C | -12.3%
N/C(=N\OC(=O)CCc1ccccc1)c1ccc(Cl)cc1 | -1.3%
CNC(=O)c1ccc2nc(NC(C)=O)sc2c1 | 2.4%
O=C(CNS(=O)(=O)c1ccc(Br)s1)NCc1ccc2c(c1)OCO2 | 63.1% (active)
CCOc1ccc(NC(=O)c2ccccc2NS(C)(=O)=O)cc1 | 16.2%
Cc1cn(COC/C=C/c2ccccc2)c(=O)[nH]c1=O | 24.1%
NC(=S)c1ccc(C(N)=S)o1 | 60.2% (active)
CC(C)c1ccc(/C=C/C(=O)NNC(=O)c2cccnc2)cc1 | 1.1%
OC(COc1ccccc1)Cn1cc(Br)cn1 (configuration not stated) | 54.1% (active)
CC(C)(CCl)C(=O)Nc1ccc(Sc2ccc(F)cc2)cc1 | -1.4%
Cc1[nH]c2ccc(S(N)(=O)=O)cc2c1C | 13%
CCOC(=O)c1nc(N)sc1C(=O)OCC | -0.6%
CCOC(=O)c1cc(-c2ccc(Cl)s2)nc2c1c(C)nn2C | 17.2%
COc1ccccc1C(=O)Nc1nc2nc(-c3ccccc3)cc(=O)n2[nH]1 | 7.1%
COc1ccc(C(C(O)C(=O)c2c[nH]c3ccccc23)N2CCN(c3ccccc3)CC2)cc1 (configuration not stated) | 28.5%
O=C(Nc1nnc(C2CC2)s1)c1ccccn1 | 20.4%

Structure (SMILES) | inhibition
CC(=O)c1c(C)[nH]c(C(=O)NCCCN2CCCC2)c1C | -10.9%
O=C(c1ccc(-n2cnnn2)cc1)N1CCN(C(c2ccccc2)c2ccccc2)CC1 | 71.6% (active)
CCOC(=O)N1CCC(NC(=O)Cn2cc3c(n2)CCCCC3)CC1 | 1.5%
Cc1nc2ccccc2cc1OCc1ccc(F)cc1 | 17.6%
Cc1cc(N2CCCC2=O)cc(C)c1S(N)(=O)=O | -13.1%
CN(C)Cc1ccccc1C1(O)c2ccccc2CSc2ccccc21 (configuration not stated) | 67.5% (active)
Cc1nnc(SCC(=O)NCc2ccccc2)s1 | -3.1%
CC(Sc1nc2ccccc2c(=O)n1Cc1ccco1)C(=O)c1ccccc1 (configuration not stated) | 74.1% (active)
OCCN1CCOCCOCCN(CCO)CCN(CCO)CC1 | 16.6%
COc1cccc(NC(=O)c2ccccc2SC)c1 | 6.7%
Cc1nnc(SCC(=O)Nn2cnnc2)s1 | 4%
COn1c(=O)c(=O)n(OC)c2ccccc21 | -6.8%
Cc1ccc(-n2ncc3c2ncn2nc(-c4ccco4)nc32)c(C)c1 | 4.8%
CN1C2CCC1/C(=C\c1ccccc1Cl)C(=O)/C2=C\c1ccccc1Cl | -12.1%
COc1ccc(CC(=O)Nc2sc(Cc3ccccc3)c(C)c2C(N)=O)cc1 | 1%
CCS(=O)(=O)c1ccc2oc(SCC(=O)N3c4ccccc4CC3C)nc2c1 (configuration not stated) | -8.1%
Cc1ccccc1NC(=O)c1cnn(-c2ccccc2)c1NC(=O)c1ccco1 | -2.6%
CCCn1c(C(O)c2ccc(OCC)cc2)nc2ccccc21 (configuration not stated) | 90.6% (active)
C[N+](C)(C)CCNC(=O)c1c(O)c2c([nH]c1=O)CCCC2 | 7.7%
CS(=O)(=O)N(Cc1ccc(Cl)cc1)c1ccc(C(=O)NCCSCc2ccco2)cc1 | -3.9%
CCCc1nc(N2CCN(C)CC2)c2sc(=S)n(-c3ccccc3)c2n1 | 4.4%
CC(C)(C)n1c(=O)[nH]c2c(c1=O)CCC2 | -16.7%
O=C1CCCC(O)=C1C=NCCc1ccccc1 | 12.8%
CCn1c(/C=C/c2ccc([N+](=O)[O-])o2)nc2ccccc2c1=O | -3.3%
COc1ccc(CN(Cc2ccco2)S(=O)(=O)c2ccc(S(=O)(=O)N3CCCC3)cc2)cc1 | 38.7%
COc1ccc(-c2nnc(SCC(=O)NC3CCCCC3)o2)cc1OC | 56.3% (active)

Structure (SMILES) | inhibition
CC(C)n1c(C(O)c2ccccc2)nc2ccccc21 (configuration not stated) | 67.7% (active)
c1ccc(CCC2=NCCn3cccc32)cc1 | 10.1%
O=C(Nc1nc(-c2ccncc2)cs1)C1COc2ccccc2O1 (configuration not stated) | 96.4% (active)
COc1ccc(-c2nc(-c3ccccc3)no2)c(OC)c1 | 12.8%
CN(C(=O)c1ccccn1)c1nnc(-c2ccccn2)s1 | 1.1%
CCOC(=O)c1cc(NC(=O)c2cccnc2)cc(C(=O)OCC)c1 | 22.9%
CCCC(=O)C1CCN(Cc2ccccc2)CC1 | 30.5%
CSc1nc(C)cc(SC(C(C)=O)C(=O)Nc2ccccc2)n1 (configuration not stated) | 11.6%
CC1=NC2(CCCc3c2no[n+]3[O-])N(O)C1(C)C (configuration not stated) | -17.9%
CCOCC(=O)Nc1cc(OC)c(Cl)cc1OC | 29.8%
CC(C)(C)n1nnnc1C(c1ccc(F)cc1)N1CCN(Cc2ccc3c(c2)OCO3)CC1 (configuration not stated) | 25.1%
CCCC(C)C(=O)Nc1ccc(NC(C)=O)cc1 (configuration not stated) | -6.8%
CCOC(=O)c1[nH]c(C)c(C(=O)OCC(=O)N2c3ccccc3CC2C)c1C (configuration not stated) | 0.9%
CC(C)CCNC(=O)C(C)N(C(=O)Cn1nnc(-c2ccc(F)cc2)n1)C1CCCC1 (configuration not stated) | 78.7% (active)
O=C(Nc1c(C(=O)N2CCCCC2)cnn1-c1ccccc1)c1ccco1 | -7.8%
Cc1ccc(S(=O)(=O)NC(C)C(=O)Nc2ccccc2C(=O)N2CCCC2)cc1 (configuration not stated) | 21.6%
CCN(CC)CCCNC(=O)c1cc(-c2cccc(Cl)c2)on1 | -2.7%
CCCCc1c(O)nc2n(c1=O)CCS2 | -19.9%
COc1ccc(C(=O)NC(=S)NNC(=O)CCc2ccccc2)cc1 | -0.6%
CCCc1[nH]nc2c1C(c1ccc(OC(=O)c3ccco3)cc1)C(C#N)=C(N)O2 (configuration not stated) | 43.8%
O=C(CN1CCN(S(=O)(=O)c2ccc3ccccc3c2)CC1)NC(=O)NC1CCCCC1 | 73.3% (active)
CC(=O)c1nn(-c2cccc(Br)c2)cc1C(=O)c1cccc2ccccc12 | 9.4%
COc1cc(/C=N/NC(=O)Nc2ccccc2)ccc1OCCOc1ccccc1C | 4.8%
CCOc1cccc(-c2nn3c(-c4ccccn4)nnc3s2)c1 | -1.6%
